Unmarked numbers belong to inactive results. Calls of active or inactive are those of the source. Unless noted, no stated cut-off is given here; in the data, active means inhibition above about 36%; inactive means the rest.

Assay [1] has as its system transactivating tegument protein VP16 (Human herpesvirus 1). Kind of assay: VP16 transactivation reporter inhibitors, counter-screen for SRC2 inhibitor project, cell-based, luminescence, single concentration (AID 652007). The conditions noted are these: cell-based VP16 transactivation luciferase reporter, at 8.9 µM, active compounds read high.
Assay [2] has as its target Nuclear receptor coactivator 2 (Homo sapiens) (UniProt Q15596). Kind of assay: SRC2 coactivator transcriptional activity inhibitors, confirmation, cell-based, luminescence, HEK293, triplicate (AID 652008;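 active means mean inhibition above 46.5%, the solvent-only control mean plus 3 SD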;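 further: 0% = DMSO-treated cells and 100% = Gossypol at 36 µM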). The conditions noted are these: HEK293 GAL4-SRC2 luciferase reporter, at 8.9 µM, active compounds read high.

Chain of Nuclear receptor coactivator 2 (Homo sapiens) (Q15596 whole entry, looked up, the tested form may be a part): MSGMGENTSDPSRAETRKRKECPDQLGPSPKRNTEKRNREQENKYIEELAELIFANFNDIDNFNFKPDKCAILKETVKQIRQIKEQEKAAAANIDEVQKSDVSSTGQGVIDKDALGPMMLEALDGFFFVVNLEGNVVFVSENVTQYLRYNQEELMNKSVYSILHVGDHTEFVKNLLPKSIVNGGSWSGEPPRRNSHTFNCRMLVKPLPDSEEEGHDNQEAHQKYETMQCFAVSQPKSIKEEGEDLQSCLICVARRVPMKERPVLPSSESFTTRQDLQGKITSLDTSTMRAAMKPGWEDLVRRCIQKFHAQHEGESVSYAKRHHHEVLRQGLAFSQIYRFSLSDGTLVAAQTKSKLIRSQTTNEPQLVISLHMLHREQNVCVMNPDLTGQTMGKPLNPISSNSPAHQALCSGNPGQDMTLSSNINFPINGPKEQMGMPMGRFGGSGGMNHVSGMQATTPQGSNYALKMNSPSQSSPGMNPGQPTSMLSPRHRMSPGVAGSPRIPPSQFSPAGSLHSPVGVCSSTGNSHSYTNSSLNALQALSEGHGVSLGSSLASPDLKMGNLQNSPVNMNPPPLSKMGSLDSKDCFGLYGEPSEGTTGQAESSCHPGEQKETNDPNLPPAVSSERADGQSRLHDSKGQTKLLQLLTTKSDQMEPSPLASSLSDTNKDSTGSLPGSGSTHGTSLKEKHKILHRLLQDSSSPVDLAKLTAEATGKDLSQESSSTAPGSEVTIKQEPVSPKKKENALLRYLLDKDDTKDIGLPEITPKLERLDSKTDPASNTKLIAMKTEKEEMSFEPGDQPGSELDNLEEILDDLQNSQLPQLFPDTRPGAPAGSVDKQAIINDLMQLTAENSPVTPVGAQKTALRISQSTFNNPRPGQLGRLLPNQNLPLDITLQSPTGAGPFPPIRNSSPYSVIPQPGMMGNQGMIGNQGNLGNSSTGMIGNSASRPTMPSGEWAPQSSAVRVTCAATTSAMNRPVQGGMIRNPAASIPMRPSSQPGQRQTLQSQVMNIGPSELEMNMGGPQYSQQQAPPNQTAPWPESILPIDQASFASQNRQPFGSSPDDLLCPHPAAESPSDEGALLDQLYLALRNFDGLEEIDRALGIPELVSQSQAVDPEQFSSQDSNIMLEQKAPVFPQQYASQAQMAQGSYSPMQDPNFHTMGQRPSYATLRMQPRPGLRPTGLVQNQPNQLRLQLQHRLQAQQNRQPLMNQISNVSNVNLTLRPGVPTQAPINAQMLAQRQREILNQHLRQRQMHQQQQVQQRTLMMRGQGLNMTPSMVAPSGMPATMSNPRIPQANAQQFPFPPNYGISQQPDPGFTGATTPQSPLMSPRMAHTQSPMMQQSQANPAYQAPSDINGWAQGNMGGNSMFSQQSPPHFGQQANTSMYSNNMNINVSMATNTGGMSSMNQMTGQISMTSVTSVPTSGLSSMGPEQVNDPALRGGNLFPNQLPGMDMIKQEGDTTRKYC

As for `COc1ccc(S(=O)(=O)N2CCCCCC2)cc1C(=O)NCc1ccco1`, the inhibition is -3.91% in assay [1] and 1.95% in assay [2].
For `CCC1CCCCN1S(=O)(=O)c1ccc(NC(=O)c2nc(S(C)(=O)=O)ncc2Cl)cc1` (configuration not stated), in that order: 96.7% (active) and 72.7% (active).
The corresponding values for `CCN(CC)c1ccc(NC(=O)CCCCC(=O)Nc2ccc(N(CC)CC)cc2)cc1` are 16.2% and 48.3% (active).
The corresponding values for `Cc1ccc(S(=O)(=O)CCSC(=N)N)cc1` are 2.05% and 6.17%.
With `O=C1CCCC/C1=C/Nc1ccc2c(c1)OCO2`, the figures for the inhibition in assay [1] and in assay [2] were -58.7% and -65.5%, respectively.
As to `Cc1sc(NC(=O)CCCC(=O)O)c(C(N)=O)c1-c1ccccc1`, the results for the inhibition in assay [1] and in assay [2] were 37.1% (active) and 75.5% (active), respectively.
The corresponding values for `CCOC(=O)C(C(=O)OCC)C(Nc1cccc(Br)c1)c1ccccc1` (configuration not stated) are 8.47% and 19.3%.
For `O=C(CCl)Nc1ccc(-c2ccccc2)cc1`, in that order: 32.4% and 65.6% (active).
For `O=C(Cn1cnc2ccccc21)N/N=C/C(Br)=C/c1ccccc1`, in that order: -14% and -5.7%.
As for `O=C(O)c1ccc(Nc2nc3c(s2)CCCC3)cc1`, the inhibition in assay [1] is -31%; in assay [2], 10.9%.
The corresponding values for `NC(=S)N1OC[C@@H]2COc3ccc4ccccc4c3[C@@H]21` are 2.09% and 48.6% (active).
The corresponding values for `CC(=O)CC[C@@H]1CC[C@]2(CCCN(S(C)(=O)=O)C2)O1` are -18.6% and -4.54%.
Turning to `CCCNC(=O)c1ccc(N2CCC3(CC2)CC(c2cccc(Br)c2)=NO3)c([N+](=O)[O-])c1`, the inhibition in assay [1] was 8%; in assay [2] it was 7.7%.
The corresponding values for `COCCNC(=O)CN(C(=O)c1ccc(N2CCCC2)nc1)c1ccc(F)c(Cl)c1` are -5.77% and -19.2%.
For `C=C(C(=O)c1ccccc1)C(C)CC(=O)c1ccccc1` (configuration not stated), in that order: 11.5% and 26.8%.
For `Cc1nc([N+](=O)[O-])c(Sc2nc3ccc([N+](=O)[O-])cc3[nH]2)n1Cc1ccccc1`, in that order: -6.71% and 46.7% (active).
As to `COc1cc(-c2nnc(-c3cc(-c4ccccc4)nc4ccccc34)o2)cc(OC)c1OC`, the inhibition in assay [1] is -13.1%; in assay [2] it was -5.55%.
For the molecule `Cc1ccc2nc(C)cc(Nc3ccc4c(c3)OCCO4)c2c1`, the inhibition in assay [1] is -23.7%; in assay [2], 0.71%.
Regarding `CCN(CC)C(=O)C1CCCN(c2ncnc3c2cnn3-c2ccc(Cl)cc2)C1` (configuration not stated), the inhibition in assay [1] was -32.6%; in assay [2], 58.8% (active).
For `COc1cc(Cn2c3ccc(NC(=O)CC(C)c4ccccc4)cc3c(=O)n2C)ccc1F` (configuration not stated), in that order: -0.16% and 2.27%.
For `COc1ccc(S(=O)(=O)n2ccc(-c3ccc(OCCN(C)c4ccccn4)cc3)n2)cc1`, in that order: 3.56% and 30.2%.
For `CCOC(=O)c1ccccc1NC(=O)Cn1c(-c2nonc2N)nc2ccccc21`, in that order: -1.87% and 6.09%.
In the case of `CC(=O)CCc1ccc(OCCCCN2CCC(Cc3ccccc3)CC2)cc1`, the figures for the inhibition in assay [1] and in assay [2] were 13.2% and 0.94%, respectively.
The corresponding values for `CCCc1cc(=O)n2nc(N3CCC(C(=O)N4CCN(c5cccc(OC)c5)CC4)CC3)sc2n1` are -1.33% and 17.2%.
The corresponding values for `O=C(COC(=O)CCN1C(=O)/C(=C\C=C\c2ccccc2)SC1=S)Nc1ccc(Br)cc1` are 38.2% (active) and 74.3% (active).
The corresponding values for `O=C(CCCN1C(=O)/C(=C/c2ccccc2Cl)SC1=S)Nc1ccccn1` are 25.5% and 43.8%.
As for `CC1CCc2nc(N)c(C#N)c(-c3cccn3C)c2C1` (configuration not stated), the figures for the inhibition in assay [1] and in assay [2] were 15.5% and 15.7%, respectively.
The corresponding values for `CC1=CC(C)(C)N(S(=O)(=O)c2ccc(C)cc2)c2ccc(C)cc21` are 0.6% and -5.7%.
The corresponding values for `c1c2c(cc3sc(N4CCCCC4)nc13)OCCO2` are -48.9% and 7.6%.
Take `CCC(C)Nc1nc(C)nc2c1oc1ccccc12` (configuration not stated): the inhibition is 2.3% in assay [1] and 3.55% in assay [2].
For `CCOC(=O)c1c(C)[nH]c(C)c1C(=O)COC(=O)c1ccccc1O`, in that order: 2.18% and 20.3%.
For `O=C(Nc1nc2ccccc2s1)c1ccc(N2CCCCC2)c([N+](=O)[O-])c1`, the inhibition in assay [1] is -57.5%; in assay [2], 10%.
The corresponding values for `CCn1cc(S(=O)(=O)Nc2ccc3c(c2)OCCO3)cn1` are -3.8% and 48.4% (active).
On to `O=C(CCCN1C(=O)/C(=C/c2ccccc2Cl)SC1=S)NNC(=O)c1ccc(Cl)cc1`, for which the inhibition was 73.7% (active) in assay [1] and 82% (active) in assay [2].
Consider `CCOC(=O)C1(Cc2ccc(Cl)cc2)CCN(C(C)Cc2ccc(O)c(OC)c2)CC1` (configuration not stated), for which the inhibition in assay [1] is 15.9%; in assay [2], 30.1%.
The corresponding values for `CN1CCN(/N=C/c2ccc(N(c3ccccc3)c3ccccc3)cc2)CC1` are 2.36% and 27.4%.

The record behind these values is PubChem BioAssay.
